The text below walks through data of PubChem BioAssay (EPA / NIEHS).

Broadly, the AC50 is the midpoint of the concentration-response curve, whichever way the signal moves.

Each structure is given as a SMILES string. The source holds several records for some structures; these can differ, active in one and inactive in another. Calls of active or inactive are those of the source. Rule for the calls: active = hit-call score of the fitted dose curve at least 0.9, where 1 is the maximum; inactive = score below 0.9.

Sequence of Bile acid receptor (Homo sapiens) (Q96RI1 whole entry, looked up): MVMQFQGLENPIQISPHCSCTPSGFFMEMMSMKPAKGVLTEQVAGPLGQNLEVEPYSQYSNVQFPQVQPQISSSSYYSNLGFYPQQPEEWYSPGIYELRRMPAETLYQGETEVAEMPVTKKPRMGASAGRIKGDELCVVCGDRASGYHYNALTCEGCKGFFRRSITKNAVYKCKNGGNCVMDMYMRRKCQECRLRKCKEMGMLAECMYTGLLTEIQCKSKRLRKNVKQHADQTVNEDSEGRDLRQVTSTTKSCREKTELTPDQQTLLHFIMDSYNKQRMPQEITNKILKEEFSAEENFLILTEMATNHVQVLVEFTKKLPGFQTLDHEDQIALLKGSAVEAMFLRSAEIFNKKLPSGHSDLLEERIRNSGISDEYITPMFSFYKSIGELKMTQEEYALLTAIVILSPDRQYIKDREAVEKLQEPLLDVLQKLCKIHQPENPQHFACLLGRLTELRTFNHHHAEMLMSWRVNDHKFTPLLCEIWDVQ

This assay addresses Bile acid receptor (Homo sapiens) (UniProt Q96RI1). Description: ATG_IR1_CIS: Attagene CIS-FACTORIAL HepG2 Assay for human Nuclear Receptor Subfamily 1 Group H Member 4 (NR1H4), IR1 submotif (AID 2282946). The following applies: IR1 reporter transcription, actives raise or lower the signal. As to the method:
ATG_CIS is a cell-based, multiplexed-readout assay that uses HepG2, a human liver cell line, with measurements taken at 24 hours after chemical dosing in a 24-well plate.ATG_IR1_CIS is one of 52 assay component(s) measured or calculated from the ATG_CIS assay. It is designed to make measurements of mRNA induction, a form of inducible reporter, as detected with fluorescence intensity signals by Reverse transcription polymerase chain reaction (RT-PCR) and Capillary electrophoresis technology.Data from the assay component ATG_IR1_CIS was analyzed into 1 assay endpoint. This assay endpoint, ATG_IR1_CIS, was analyzed with bidirectional fitting relative to DMSO as the negative control and baseline of activity. Using a type of inducible reporter, measures of mRNA for gain or loss-of-signal activity can be used to understand the reporter gene at the transcription factor-level as they relate to the gene NR1H4. Furthermore, this assay endpoint can be referred to as a primary readout, because this assay has produced multiple assay endpoints where this one serves a reporter gene function. To generalize the intended target to other relatable targets, this assay endpoint is annotated to the nuclear receptor intended target family, where the subfamily is non-steroidal.
Human liver HepG2 cells are transiently transfected with multiple reporter transcription units (MRTUs) in 6-well plates using FuGene 6 reagent (Roche; 3 ml FuGene/1 mg DNA). The MRTU constructs are regulated by a cis-regulating element (promoter). […] A major difference between the CIS and TRANS system is that in CIS activities of endogenous TFs are measured, whereas the TRANS assay evaluates changes in activities of exogenous, chimeric NR-Gal4 proteins. […] At the end of 24 hour incubation, total RNA was isolated using TriZol reagent (Invitrogen). The isolated RNA is then reverse-transcribed using oligo(dT) primer and Mo-MLV reverse transcriptase (Invitrogen) with DNAse I (Ambion) treatment for 30 min. The one-tenth of the produced cDNA was amplified by PCR using Taq DNA polymerase (Invitrogen) and two reporter sequence-specific primers. The PCR products were fluorescently labeled by primer extension with 6-arboxyfluorescein (6-FAM) 5'-labeled reporter sequence-specific primer (2 min at 95 C, 20 s at 68 C and 10 min at 72 C) and these products were digested with 5U of HpaI (New England Biolabs) for 2h at 37 C. The fragments were purified using Qiaquick PCR columns (Qiagen), analyzed on an ABI 3130xL genetic analyzer (Applied Biosystems) with peak positions identified by using a set of X-rhodamine (ROX)-labeled MapMarker1000 molecular weight standards (BioVentures). The raw capillary electrophoresis data was processed using Attagraph software (Attagene).
Consider `Nc1cc(Cl)c(N)c(Cl)c1`, for which the outcome was inactive.
On to `OCC(F)(F)C(F)(F)C(F)(F)F`, for which the compound was classed as inactive.
Regarding `O=C(O)C(F)(F)C(F)(F)C(F)(F)C(F)(F)C(F)(F)C(F)(F)C(F)(F)C(F)(F)C(F)(F)C(F)(F)C(F)(F)C(F)(F)F`, the call was inactive.
As for `CCC(=O)OCCc1ccccc1`, the outcome was inactive.
Consider `O=C(O)C(F)(OC(F)(F)C(F)(OC(F)(F)C(F)(OC(F)(F)C(F)(F)C(F)(F)F)C(F)(F)F)C(F)(F)F)C(F)(F)F` (stereo not given), for which the compound was classed as inactive.
For the compound `O=C(OCCOCCOCCOC(=O)c1ccccc1)c1ccccc1`, the outcome was inactive.
Turning to `O[Si](c1ccccc1)(c1ccccc1)c1ccccc1`, the AC50 is 10.2 µM (active).
Take `CCCCCCCCCCCCCCCC[N+](C)(C)Cc1ccccc1`: the AC50 is 10.2 µM (active).
For `CCc1c(Br)c(Br)c(Br)c(Br)c1Br`, the call was inactive.
Same read-out and setting: the same measure for `CC(C)=CCCC(C)CCOC(=O)C(C)C` (stereo not given): “inactive”; for `FC(F)(F)C(F)(F)CNCC(F)(F)C(F)(F)F`: “inactive”.
As for `O=C(CC(=O)C(F)(F)C(F)(F)F)C(F)(F)F`, the AC50 is 106 µM (active) and the result was inactive.
On to `CC(C)(C)C(=O)CC(=O)C(F)(F)C(F)(F)C(F)(F)F`, for which the call was inactive.
The same measure, in the same setting: the result for `C=C(C)C(=O)OCC(F)(F)C(F)(F)C(F)(F)F` reads “inactive”; that for `C=CC(F)(F)C(F)(F)C(F)(F)C(F)(F)C(F)(F)C(F)(F)C(F)(F)C(F)(F)C=C`, “inactive”.
Regarding `O=C(O)C(F)(F)C(F)(F)OC(F)(F)F`, the outcome was inactive.
The same measure, in the same setting: the same measure for `C=C(C)C(=O)OCCC(F)(F)C(F)(F)C(F)(F)C(F)(F)C(F)(C(F)(F)F)C(F)(F)F`: “inactive”; for `O=S(=O)(O)c1ccc2ccccc2c1`: “inactive”.
In the case of `Nc1ccc([N+](=O)[O-])cc1O`, the result was inactive.
In the case of `FC1CC(F)(F)C(F)(F)C1(F)F` (stereo not given), the compound was classed as inactive.
For `FC(F)(F)C(F)(F)C(F)(F)C(F)(F)C(F)(F)C(F)(F)C(F)(F)C(F)(F)CCS`, the compound was called inactive.
With `O=C(O)C(F)(OC(F)(F)C(F)(OC(F)(F)C(F)(F)C(F)(F)F)C(F)(F)F)C(F)(F)F` (stereo not given), the compound was classed as inactive.
Regarding `CC/C=C\CCOC(C)=O`, the outcome was inactive.
As to `C=CC(F)(F)C(F)(F)C(F)(F)C(F)(F)C(F)(F)C(F)(F)C(F)(F)C(F)(F)F`, the compound was called inactive.
Consider `O=P(O)(O)OCCC(F)(F)C(F)(F)C(F)(F)C(F)(F)C(F)(F)C(F)(F)F`, for which the outcome was inactive.
`FC(F)(F)C(F)(F)C(F)(F)C(F)(F)C(F)(F)C(F)(F)C(F)(F)C(F)(F)F`: the compound was classed as inactive.
In the case of `FC(F)(I)C(F)(F)C(F)(F)C(F)(F)I`, the result was inactive.
Turning to `c1ccc(-c2ccccc2-c2ccccc2)cc1`, the AC50 was 27.1 µM (active).
For `OCC(F)(F)C(F)(F)C(F)(F)C(F)(F)C(F)(F)C(F)F`, the result was inactive.
Still for that read-out and setting: the same measure for `COC(=O)C1CCC(C(=O)OC)CC1` (stereo not given): “inactive”.
As to `CCCCCCOC(=O)c1ccccc1O`, the compound was called inactive.
On to `FC(F)(F)C(F)(F)C(F)(F)N(C(F)(F)C(F)(F)C(F)(F)F)C(F)(F)C(F)(F)C(F)(F)F`, for which the outcome was inactive.
Same read-out and setting: the result for `OCCCC(F)(F)C(F)(F)C(F)(F)F` reads “inactive”; that for `CCCCCCS`, “inactive”.
Turning to `CN(C)Cc1ccccc1O`, the outcome was inactive.
Still for that read-out and setting: the same measure for `CCCCCCCCC(F)(F)C(F)(F)C(F)(F)C(F)(F)C(F)(F)C(F)(F)F`: “inactive”; for `CCO[Si](CCC(F)(F)C(F)(F)C(F)(F)C(F)(F)C(F)(F)C(F)(F)F)(OCC)OCC`: “inactive”.
`OCC(F)(F)C(F)(F)C(F)(F)C(F)(F)C(F)(F)C(F)(F)F`: the compound was classed as inactive.
Consider `OCC(F)(F)C(F)(F)C(F)(F)C(F)F`, for which the result was inactive.
